The values below come from PubChem BioAssay.

Each structure is given as a SMILES string.

The subject of assay [1] is Human papillomavirus type 1a protein E7 (residues 44-93). Put plainly: HPV1a E7 fragment binders on microarrays, primary screen, biochemical, small-molecule microarray, residues 44-93, 635 nm fluorescence (AID 1108).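 Also: E7 fragment applied at 1 µg/mL in TBST for 1 h at 4 C; score combines spot fluorescence with its signal to noise ratio.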 The note with it: small-molecule microarray binding, fluorescence 635 nm; higher = more signal.
A short description of assay [2]: modulators of HCV replicon luciferase signal, primary screen, HCV replication inhibitor project, Huh7 cells, luciferase reporter (AID 1109).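 Also: huh7 hepatoma cells harbouring a luciferase neomycin HCV replicon reporter; luciferase luminescence as measure of HCV replicon replication; test concentration not given here.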 The note with it: 48 h, higher = more signal.
Assay [3] concerns the target Left-right determination factor 2 (Homo sapiens) (UniProt O00292). The experiment in a line: LEFTY2 binders on small-molecule microarrays, primary screen, biochemical, small-molecule microarray, 635 nm fluorescence scan (AID 1110). The note with it: LEFTY2 binding, higher = more signal.
The target in assay [4] is Calmodulin-1 (Homo sapiens) (UniProt P0DP23). The experiment in a line: CALM1 binders on microarrays, EGTA buffer, profiling panel, biochemical, small-molecule microarray, Cy5-labelled CALM1 (AID 1111).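 Also: labelled calmodulin applied in Tris saline Tween buffer holding calcium plus EGTA and DTT.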 Particulars: Cy5-CALM1 binding fluorescence, higher = more signal.
Assay [5] has the same target. The experiment in a line: calcium-bound CALM1 binders on microarrays, profiling panel, artefact control for SMM control-protein annotation, biochemical, small-molecule microarray, Cy5-labelled CALM1, plus calcium (AID 1112).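 Also: score merges spot fluorescence with signal to noise from triplicate slides.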 The note with it: Cy5-CALM1 binding fluorescence, higher = more signal.
Assay [6] can be described thus: small-molecule microarray binders of probe aWnt5a, primary screen, biochemical, biotinylated probe, 635/667 nm fluorescence (AID 1113).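 Also: score merges 667 nm fluorescence intensity with signal-to-noise per printed feature.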 The note with it: higher = more signal.
Assay [7] in a line: small-molecule microarray binders of probe aShh, primary screen, biochemical, biotinylated probe, 635/667 nm fluorescence (AID 1114).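 Also: probe is biotin-labelled aShh protein from a stem cell growth factor screen; measures binding of labelled protein to compounds printed on the slide; score merges feature fluorescence at 667 nm with signal-to-noise.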 The note with it: higher = more signal.
Assay [8] can be described thus: small-molecule microarray binders of probe aNog, primary screen, biochemical, biotinylated probe, 635/667 nm fluorescence (AID 1115).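 Also: probe is biotinylated aNog protein used at 0.15 µg/mL for 1 h at 4 C; z-score combines 667 nm fluorescence of each spot with its signal to noise.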 Particulars: higher = more signal.
The target in assay [9] is Torsin-1A-interacting protein 1 (Homo sapiens) (UniProt Q5JTV8). The experiment in a line: LAP1 binders from COS7 cell lysate, primary screen, small-molecule microarray, 635/667 nm fluorescence (AID 1116). The note with it: COS7-hLAP1 lysate binding, 635 nm fluorescence, higher = more signal.
Torsin-1A-interacting protein 1 (Homo sapiens), sequence (Q5JTV8 whole entry, looked up): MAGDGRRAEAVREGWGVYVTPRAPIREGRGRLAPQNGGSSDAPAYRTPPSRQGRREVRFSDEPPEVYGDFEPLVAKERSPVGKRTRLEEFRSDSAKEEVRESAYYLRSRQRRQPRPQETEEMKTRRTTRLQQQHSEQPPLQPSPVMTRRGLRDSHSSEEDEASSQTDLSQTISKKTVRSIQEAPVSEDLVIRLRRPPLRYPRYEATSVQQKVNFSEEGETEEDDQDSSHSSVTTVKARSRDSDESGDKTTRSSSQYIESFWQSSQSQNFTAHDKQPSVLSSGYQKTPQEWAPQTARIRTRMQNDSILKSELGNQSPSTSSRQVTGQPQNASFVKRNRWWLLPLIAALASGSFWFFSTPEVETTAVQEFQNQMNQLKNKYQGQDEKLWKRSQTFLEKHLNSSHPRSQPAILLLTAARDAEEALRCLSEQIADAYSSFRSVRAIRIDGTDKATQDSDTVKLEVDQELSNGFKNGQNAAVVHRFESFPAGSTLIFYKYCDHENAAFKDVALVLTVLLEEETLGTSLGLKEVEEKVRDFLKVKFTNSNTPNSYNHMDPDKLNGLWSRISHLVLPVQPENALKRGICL
The target of assay [10] is Alpha-bungarotoxin (Bungarus multicinctus) (UniProt P60615). Put plainly: alpha-bungarotoxin binders on microarray, profiling panel, artefact control for SMM control protein annotation, biochemical, small-molecule microarray, Alexa647 label, 635/667 nm fluorescence (AID 1117). Particulars: alpha-BTX-A647 binding fluorescence, higher = more signal.
Alpha-bungarotoxin (Bungarus multicinctus), sequence (P60615 whole entry, looked up): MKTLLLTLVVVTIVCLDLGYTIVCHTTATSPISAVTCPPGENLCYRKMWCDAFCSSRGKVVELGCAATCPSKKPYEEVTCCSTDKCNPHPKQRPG

Left-right determination factor 2 (Homo sapiens), sequence (O00292 whole entry, looked up): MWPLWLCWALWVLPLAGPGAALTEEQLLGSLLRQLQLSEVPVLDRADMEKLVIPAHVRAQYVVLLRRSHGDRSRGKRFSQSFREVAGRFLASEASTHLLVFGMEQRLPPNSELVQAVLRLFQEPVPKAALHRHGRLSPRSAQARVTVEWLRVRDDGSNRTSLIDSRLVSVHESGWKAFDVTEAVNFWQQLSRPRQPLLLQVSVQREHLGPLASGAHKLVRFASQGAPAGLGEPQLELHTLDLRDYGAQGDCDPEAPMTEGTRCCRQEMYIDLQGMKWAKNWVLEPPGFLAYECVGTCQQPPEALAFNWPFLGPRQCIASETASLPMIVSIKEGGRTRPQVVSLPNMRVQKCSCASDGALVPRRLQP

Consider `COC(=O)[C@H](Cc1ccccc1)N1CC(/C=C/C2CC2)=C[C@@H]1[C@@H](O)Cc1ccccc1`, for which the composite z-score in [1] is 1.31; in [3], 1.04; in [4], 0.48; in [5], -0.513; in assay [6], 0.0079; in assay [7] it was -0.0035. Besides, the composite z-score was found to be 0.131 in [8], 0.0412 in assay [9] and 0.737 in [10]. Further, the z-score in assay [2] is -1.33.
Take `O=C1OCCC=C[C@H]2OC34C=CCN(c5ccc(Cl)cc5)C(=O)[C@H]3N(CCCCCO)C(=O)[C@@H]4C12` (stereo not given in full): the composite z-score in [1] is -0.357; in assay [3], -0.639; in [4], -0.262; in assay [5], -0.137; in [6] it was -0.0512; in assay [7], -0.0769. In addition, the composite z-score in [8] is 0.496; in [9], 0.681; in assay [10], -0.702. For the same compound, the z-score in [2] amounted to 0.312.
For the compound `CCOC(=O)C[C@H]1[C@H](OC(=O)c2ccc(-c3ccccc3)cc2)[C@@H](NC(=O)C2CCCCC2)c2cc(OCCCO)ccc2N1C(=O)c1ccccc1`, the composite z-score is 0.959 in assay [1]; 0.365 in assay [3]; 0.413 in [4]; -0.0071 in assay [5]; -0.0822 in assay [6]; -0.123 in assay [7]. Also, the composite z-score is -0.232 in assay [8], -0.241 in [9] and 0.0785 in assay [10]. This compound also registered a z-score in [2] of -1.84.
Take `CC(C)C[C@@H]1NC(=O)[C@H]2C[C@@H](C(=O)NCCCCCC[N+](C)(C)C)[C@@H](c3cccc(OCCO)c3)N2C1=O`: the composite z-score was -0.209 in assay [1]; 0.538 in [3]; -0.432 in assay [4]; -0.738 in [5]; -0.152 in [6]; -0.0035 in assay [7]. Besides, the results for the composite z-score in assay [8], in assay [9] and in assay [10] were -0.378, 0.501 and 0.0962, respectively. The z-score in assay [2] amounted to 1.79.
Regarding `O=C1NC(=O)C2C1C=CC(C(O)c1c(F)cccc1Cl)N2Nc1ccccn1` (stereo not given), the composite z-score in [1] is -0.465; in assay [3], 0.5; in assay [4], -1.19; in [5], -0.625; in [6] it was 0.0108; in assay [7], -0.0274. For the same compound, the composite z-score in assay [8] was -0.207; in [9], 0.505; in assay [10] it was -0.358. Also, in assay [2], the z-score is -0.469.
As for `COc1ccc([Si](C)(C)[C@H]2[C@H](CCO)O[C@@]3(C(=O)N(Cc4cccc(N5CCCCC5=O)c4)c4ccccc43)[C@@H]2C)cc1`, the composite z-score in assay [1] was 1.25; in [3], 1; in [4], 0.557; in assay [5] it was 0.388; in assay [6], -0.0919; in assay [7] it was 0.149. Further, the composite z-score was determined as 0.304 in assay [8], 0.753 in assay [9] and 1.22 in [10]. In assay [2], this compound had a z-score of -5.07.
For the compound `COCCOC(=O)N1C(=O)[C@@]2(c3cc(C#CC4=CCCCC4)ccc31)[C@H](c1ccccc1OCCO)N1[C@H](c3ccccc3)[C@H](c3ccccc3)OC(=O)[C@H]1[C@@H]2C(=O)N1CCc2cc(OC)c(OC)cc2C1`, the composite z-score was 1.33 in [1]; 0.336 in [3]; -0.141 in assay [4]; -0.383 in [5]; -0.121 in assay [6]; -0.176 in assay [7]. Moreover, the composite z-score in assay [8] is -0.008; in assay [9], 0.336; in assay [10] it was 0.761. The same compound returned a z-score in assay [2] of -1.81.
Turning to `O=c1cccc(-c2ccc(C(F)(F)F)cc2)o1`, the composite z-score in assay [1] is -1.57; in assay [3], -0.534; in assay [4], -0.271; in assay [5], 0.238; in [6] it was -0.0685; in [7], 0.163. The composite z-score in assay [8] is -0.0446; in assay [9] it was -0.333; in [10] it was -0.364. Also, the z-score in [2] was found to be 0.587.
Turning to `COc1ccccc1CN1C(=O)c2ccccc2[C@](Cc2ccccc2I)(C(=O)NC(C)C)[C@@H]1c1ccc(CO)cc1`, the composite z-score was 1.46 in [1]; 0.242 in [3]; 0.704 in assay [4]; 0.0649 in assay [5]; -0.0455 in assay [6]; 0.131 in assay [7]. Further, the composite z-score in assay [8] was -0.402; in assay [9], 0.855; in [10] it was 1.41. The z-score in assay [2] is -2.22.
With `O=C1O[C@@H](c2ccccc2)[C@@H](c2ccccc2)N2[C@@H](c3ccc(O)cc3)[C@]3(C(=O)Nc4ccc(C#CCCO)cc43)[C@@H](C(=O)NC[C@H](O)c3ccccc3)[C@H]12`, the composite z-score in [1] is 0.334; in assay [3] it was -1.87; in assay [4], -0.282; in [5] it was 0.374; in assay [6] it was -0.243; in [7] it was 0.057. The composite z-score is 1.4 in [8], -0.138 in assay [9] and -0.588 in assay [10]. The z-score in [2] is 0.0035.
For `CCCC[C@@H]1C[C@H]1[C@@H](NC(=O)c1cccnc1)c1ccc(-c2ccccc2)cc1`, the composite z-score is -0.447 in [1]; -1.99 in assay [3]; -0.297 in assay [4]; 0.742 in assay [5]; -0.141 in assay [6]; 2.01 in [7]. Further, the composite z-score is -0.744 in assay [8], -1.2 in assay [9] and -0.556 in assay [10]. This compound returned a z-score in [2] of -1.95.
Take `COC(=O)C[C@H]1O[C@]2(C(=O)N(C)c3ccccc32)[C@@H](C)[C@@H]1[Si](C)(C)c1ccc(C)cc1`: the composite z-score in [1] was 1.15; in [3], 0.375; in [4], 0.196; in assay [5] it was -0.0787; in assay [6], -0.136; in assay [7], -0.393. Besides, the composite z-score in [8] is -0.121; in assay [9], 0.346; in [10] it was 0.638. This compound came in with a z-score in [2] of -2.92.
For `COC(=O)[C@@]1(Cc2ccc(F)cc2)[C@H]2c3cc(C(=O)N4CCCC4)n(CCc4c[nH]c5ccc(OC)cc45)c3C[C@H]2CN1C(=O)c1ccccc1`, the composite z-score in assay [1] is 1.4; in assay [3], 0.474; in assay [4] it was 1.92; in assay [5], 0.878; in [6], 1.19; in assay [7], 1.17. In addition, the composite z-score worked out at 2.98 in [8], 0.781 in assay [9] and 1.23 in assay [10]. This compound also had a z-score in [2] of -2.22.
With `O=C(O)[C@]1(Cc2ccccc2)N=C(c2ccc(OCCCO)cc2)O[C@@H]1c1ccccc1`, the composite z-score in assay [1] is -0.218; in assay [3] it was -0.539; in assay [4] it was -0.201; in [5], 0.206; in [6], -0.128; in [7], 0.0893. The composite z-score in assay [8] was 0.306; in assay [9], -0.499; in assay [10], -0.905. In assay [2], this compound yielded a z-score of 0.398.
Turning to `COc1ccc([Si](C)(C)[C@H]2[C@H](CCn3cc([C@H](O)c4ccccc4)nn3)O[C@@]3(C(=O)N(Cc4ccc(N5CCC5=O)cc4)c4ccccc43)[C@@H]2C)cc1`, the composite z-score was 0.73 in assay [1]; 0.656 in assay [3]; -0.468 in assay [4]; -0.217 in assay [5]; -0.16 in assay [6]; -0.138 in assay [7]. Also, the composite z-score is -0.103 in assay [8], 0.273 in [9] and 0.54 in [10]. In assay [2], the z-score was -0.917.
Consider `COC(=O)Cn1c(C(=O)N2CCCC2)cc2c1C[C@H]1CN(C(=O)c3ccccc3)[C@@](Cc3ccc(F)cc3)(C(=O)OC)[C@@H]21`, for which the composite z-score in [1] was -0.137; in assay [3], -0.0715; in assay [4] it was 1.15; in assay [5] it was 0.153; in assay [6], -0.0405; in [7], -0.0738. The composite z-score is -0.298 in [8], 0.943 in assay [9] and -0.155 in assay [10]. This compound displayed a z-score in assay [2] of -1.32.
On to `CCOC(=O)C1=C[C@@H](c2ccccc2)N(S(=O)(=O)c2ccc(C)cc2)[C@H]1c1cccc(Cl)c1`, for which the composite z-score is 0.242 in [1]; -0.0476 in assay [3]; 1.64 in assay [4]; 0.999 in assay [5]; 0.027 in assay [6]; -0.0289 in assay [7]. The composite z-score in [8] worked out at 0.568; in [9] it was 2.5; in [10] it was 2.25. For the same compound, in [2], the z-score is -1.81.
